Where “and” joins values, the source holds several entries; their conditions need not be identical. Equal entries are not always repeated.

Results on 34 molecules are retold here after PubChem BioAssay AID651919 (Sanford-Burnham Center for Chemical Genomics, 2012).

The target in this assay is C-X-C chemokine receptor type 6 (Homo sapiens) (UniProt O00574). In words: antagonism of CXCR6 versus CXCR5 signaling – cell-based, CHO-K1 PathHunter beta-arrestin, luminescence, set 4, selectivity assay for CXCR6 antagonist project, profiling panel (AID 651919). The conditions noted are these: run 2, at 79 µM (top of the series).
Chain of C-X-C chemokine receptor type 6 (Homo sapiens) (O00574 whole entry, looked up): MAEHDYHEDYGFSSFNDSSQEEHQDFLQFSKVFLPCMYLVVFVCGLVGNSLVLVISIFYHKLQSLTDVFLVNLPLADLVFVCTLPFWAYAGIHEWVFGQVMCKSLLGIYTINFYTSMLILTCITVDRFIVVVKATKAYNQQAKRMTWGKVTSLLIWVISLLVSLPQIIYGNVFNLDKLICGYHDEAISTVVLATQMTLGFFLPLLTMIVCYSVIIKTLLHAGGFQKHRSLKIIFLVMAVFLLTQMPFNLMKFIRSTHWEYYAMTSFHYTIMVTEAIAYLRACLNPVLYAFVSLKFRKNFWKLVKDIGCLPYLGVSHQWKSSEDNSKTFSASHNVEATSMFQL

As usually defined, the inhibition is the drop in the measured response relative to a control, in per cent. As for `COc1ccc(C(=O)NC2CC3CCCC(C2)N3CC(=O)Nc2ccc(F)cc2)cc1OC` (centres undefined), the inhibition was found to be 29.3%.
With `COc1ccc(NC(=O)CN2C3CCCC2CC(NC(=O)c2ccc(OC)cc2)C3)cc1` (centres undefined), the inhibition was 4.54%.
Consider `O=C(CN1C2CCCC1CC(NC(=O)c1ccc3c(c1)OCO3)C2)Nc1ccc(Cl)cc1` (centres undefined), for which the inhibition was -3.16%.
Take `COc1cc(OC)cc(C(=O)NC2CC3CCCC(C2)N3CC(=O)Nc2ccc(C)cc2)c1` (centres undefined): the inhibition amounted to 55.4%.
As for `COc1cc(C(=O)NC2CC3CCCC(C2)N3CC(=O)Nc2ccccc2)cc(OC)c1OC` (centres undefined), the inhibition is 94% and 90.4%.
With `COc1cc(OC)cc(C(=O)NC2CC3CCCC(C2)N3CC(=O)Nc2ccc(Cl)cc2)c1` (centres undefined), the inhibition was -8.8%.
`COc1ccc(NC(=O)CN2C3CCCC2CC(NC(=O)c2ccc4c(c2)OCO4)C3)cc1` (centres undefined): the inhibition was determined as 4.54%.
On to `O=C(CN1C2CCCC1CC(NC(=O)c1ccc3c(c1)OCO3)C2)Nc1ccc(F)cc1` (centres undefined), for which the inhibition was -2.79%.
Consider `COc1ccc(NC(=O)CN2C3CCCC2CC(NC(=O)c2ccc(OC)c(OC)c2)C3)cc1` (centres undefined), for which the inhibition is -3.76%.
To `COc1cccc(C(=O)NC2CC3CCCC(C2)N3CC(=O)Nc2ccccc2)c1` (centres undefined) belongs 8.64%; to `COc1cc(OC)cc(C(=O)NC2CC3CCCC(C2)N3CC(=O)Nc2ccccc2)c1` (centres undefined), 3.13%; to `COc1ccc(C(=O)NC2CC3CCCC(C2)N3CC(=O)Nc2ccc(F)cc2)cc1` (centres undefined), -0.539%.
As to `Cc1ccc(NC(=O)CN2C3CCCC2CC(NC(=O)c2ccc4c(c2)OCO4)C3)cc1` (centres undefined), the inhibition stood at 5.62%.
Regarding `COc1cc(C(=O)NC2CC3CCCC(C2)N3CC(=O)Nc2ccc(Cl)cc2)cc(OC)c1OC` (centres undefined), the inhibition was 90.4%.
With `COc1ccc(NC(=O)CN2C3CCCC2CC(NC(=O)c2cc(OC)cc(OC)c2)C3)cc1` (centres undefined), the inhibition is -0.62%.
For `COc1ccc(C(=O)NC2CC3CCCC(C2)N3CC(=O)Nc2ccccc2)cc1OC` (centres undefined), the inhibition came to 30.3%.
Consider `COc1cccc(C(=O)NC2CC3CCCC(C2)N3CC(=O)Nc2ccc(C)cc2)c1` (centres undefined), for which the inhibition turned out to be 3.25%.
For the molecule `COc1cc(OC)cc(C(=O)NC2CC3CCCC(C2)N3CC(=O)Nc2ccc(F)cc2)c1` (centres undefined), the inhibition is -4.2%.
Take `COc1ccc(CN2C3CCCC2CC(NC(=O)c2cc(OC)c(OC)c(OC)c2)C3)cc1` (centres undefined): the inhibition is 56.8%.
Take `COc1cccc(C(=O)NC2CC3CCCC(C2)N3CC(=O)Nc2ccc(F)cc2)c1` (centres undefined): the inhibition came to 2.48%.
Turning to `COc1ccc(C(=O)NC2CC3CCCC(C2)N3CC(=O)Nc2ccc(Cl)cc2)cc1` (centres undefined), the inhibition is -10.3%.
For `COc1ccc(C(=O)NC2CC3CCCC(C2)N3CC(=O)Nc2ccc(C)cc2)cc1OC` (centres undefined), the inhibition came to 4.86%.
Turning to `O=C(CN1C2CCCC1CC(NC(=O)c1ccc3c(c1)OCO3)C2)Nc1ccccc1` (centres undefined), the inhibition was 5.06%.
Regarding `COc1ccc(NC(=O)CN2C3CCCC2CC(NC(=O)c2cccc(OC)c2)C3)cc1` (centres undefined), the inhibition is -0.0157%.
Turning to `COc1cc(C(=O)NC2CC3CCCC(C2)N3CC(=O)Nc2ccc(F)cc2)cc(OC)c1OC` (centres undefined), the inhibition was determined as 81.3%.
For `O=C(CN1C2CCCC1CC(NC(=O)c1ccccc1)C2)Nc1ccccc1` (centres undefined) the value was 7.76%; for `COc1ccc(C(=O)NC2CC3CCCC(C2)N3CC(=O)Nc2ccccc2)cc1` (centres undefined), 8.56%.
With `COc1ccc(NC(=O)CN2C3CCCC2CC(NC(=O)c2cc(OC)c(OC)c(OC)c2)C3)cc1` (centres undefined), the inhibition turned out to be 61.4%.
Turning to `COc1cc(C(=O)NC2CC3CCCC(C2)N3CC(=O)Nc2ccccc2Cl)cc(OC)c1OC` (centres undefined), the inhibition was 100% and 99.1%.
On to `COc1cc(C(=O)NC2CC3CCCC(C2)N3CC(=O)Nc2ccc(C)cc2)cc(OC)c1OC` (centres undefined), for which the inhibition turned out to be 77.6%.
For `COc1ccccc1NC(=O)CN1C2CCCC1CC(NC(=O)c1cc(OC)c(OC)c(OC)c1)C2` (centres undefined) the value was 98.2%; for `COc1ccc(C(=O)NC2CC3CCCC(C2)N3CC(=O)Nc2ccc(C)cc2)cc1` (centres undefined), 6.15%; for `COc1cccc(C(=O)NC2CC3CCCC(C2)N3CC(=O)Nc2ccc(Cl)cc2)c1` (centres undefined), -8.76%.
As to `COc1ccc(C(=O)NC2CC3CCCC(C2)N3CC(=O)Nc2ccc(Cl)cc2)cc1OC` (centres undefined), the inhibition came out at 14.6%.
